# Assay outcomes: PubChem, National Center for Advancing Translational Sciences (NCATS)
# This excerpt belongs to a sample that is enriched for hits.
# Pf Dd2 inh: Plasmodium falciparum Dd2 growth inhibition | P. falciparum Dd2 growth, SYBR Green, 72 h | AID 1347417 | Potency, µM (top dose mostly 28.9 µM), without a hit: top-dose activity, negative = inhibition, usual class: inhibitors | hit rate 4.3% among 120,000; active = well fitted inhibition curve with a large enough effect;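 also: plate controls were DMSO vehicle for no effect and reference drug for full effect; nearly all actives have a fitted effect of over 65% in size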
#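 Readout: SYBR Green fluorescence, 485 nm excitation, 535 nm emission, after ~16 h lysis at 37C. Before that, Dd2-infected red cells (2.5% hematocrit) grew 72 h with compound, 29 uM top final concentration.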
# Numbers without * were called inactive; i = inactive; [ ] = dose if it differs, or a comment. Potency is read from the fitted curve at half-maximal effect.
SMILES,Pf Dd2 inh
COc1ccc(S(=O)(=O)c2c(Nc3ccccc3F)sc(C(=O)c3cccc(OC)c3)c2N)cc1,11µM*
CCOC(=O)C1(Cc2ccccc2F)CCCN(C(=O)c2ccc(-n3ccnc3)cc2)C1 (stereo not drawn),i
COc1ccc(C(=O)N2CCCC(c3nc(-c4cccnc4)no3)CCNC(=O)CC2)c(OC)n1 (stereo not drawn),i
O=C(Nc1ccc2c(c1)CN(Cc1ccc(Cl)cc1)C(=O)CO2)c1ccc(F)cc1F,i
COc1ccc2[nH]cc(CCNC(=O)Nc3c(C)cccc3C)c2c1,i
Cc1nc(C)n(CCCNC(=O)C2CCN(C(=O)C3CCC3)CC2)n1,-4%
NC(=O)C1CCN(C(=O)C[C@@H]2CCNC[C@@H]2Cc2cc(COc3ccccc3)on2)CC1,12%
Cc1ccc(NC(=O)N2CCCC(c3nccn3Cc3ccncc3)C2)cc1C (stereo not drawn),3%
Cc1nc2ncccn2c1C(=O)N1CCn2nc(CO)cc2C1,2%
N#Cc1c(-c2ccccc2)cc(-c2ccccc2)nc1SCC(=O)Nc1ccc(Cl)cc1,-13%
O=C1NCc2ccccc2CC12CCN(Cc1c(Cl)cncc1Cl)C2 (stereo not drawn),-6%
COC(=O)c1ccc2nc(C[C@@H]3C[C@@H](C(C)C)[C@H](CNC(=O)CCCC(=O)O)C=C3C)[nH]c2c1,-28%
CC(=O)Nc1ccc(S(=O)(=O)Nc2nc3n(n2)C(c2ccccc2)C=C(c2ccc(Cl)cc2)N3)cc1 (stereo not drawn),13%
O=c1c2oc3ccccc3c2n(Cc2cccc(C(F)(F)F)c2)c(=O)n1Cc1ccc2c(c1)OCO2,7.9µM*
COc1ccc(-c2cc(C(F)(F)F)nc(SCCC(=O)Nc3cc(C)ccc3O)n2)cc1,1µM*
Cc1cn2nc(C(=O)N3CCN(c4ccccc4)CC3)cc2c(N(C)Cc2ccccc2)n1,-8%
Cc1nc(N2CCOCC2)c2c(C(=O)N3CCN(c4ccccc4)CC3)c(C)oc2n1,32%
CCOCC(=O)N1CCC2(CC1)CC(N(Cc1ccc(F)cc1)C1CC1)CCO2 (stereo not drawn),-33%
COc1ccc(C(=O)N2CCCC(c3nc(-c4cccnc4)no3)CCNC(=O)CC2)cn1 (stereo not drawn),i
COc1cc(C)ccc1OCc1cc(C(=O)N(C)Cc2ncccc2C)no1,-24%
CCCNC(=O)NCC1(COc2ccc(S(C)(=O)=O)cc2)C[C@@H](O)[C@@H](O)C1 (stereo partly drawn),6%[44.1 µM]
CCCCc1ccc(NC(=O)Cn2c(C)cc3nc4n(c(=O)c32)CCCCC4)cc1,-9%
COCc1nc(CCNC(=O)c2sc(C)nc2C)no1,54%
Cc1ccc2nc3n(c2c1)[C@@H](CNCc1ccc(C(=O)O)cc1)COC3,2%[44.1 µM]
CCCC(=O)N1Cc2ccccc2CC2(CCN(Cc3ccc(NC(C)=O)cc3)C2)C1 (stereo not drawn),-27%
SMILES,Pf Dd2 inh
Cc1nn2c(c1-c1ccccc1OCc1ccccc1)N(Cc1cccc(O)c1)CCC2,2.2µM*
CCCCNC(=O)c1nnn2c1COC(c1ccc(C)cc1)C2 (stereo not drawn),i
COc1ccc(Cl)cc1NC(=O)N1CC(=O)Nc2sc3c(c2C1c1ccccc1)CCCC3 (stereo not drawn),11µM*
COc1cccc(CNCCSc2nnnn2C)c1OCc1ccc(Cl)cc1Cl,i
CC(=O)N1CCC(N2C[C@@H]3OCC(=O)N(Cc4ccccc4)[C@@H]3C2)CC1,-14%[44.1 µM]
Cc1ccccc1[C@H]1[C@@H](C(=O)N(C)Cc2cccnc2)C[C@@](C)(C(=O)O)N1C,6%
COC(=O)c1ccc2nc(C[C@@H]3C[C@@H](C(C)C)[C@H](CNC(=O)CN(C)C)C=C3C)[nH]c2c1,-5%
CN(C)CCCC(=O)N1CCC2(CC1)CN(C(=O)CCC(=O)O)CCO2,3%
O=C(NC1C[C@H]2CC[C@@H](C1)N2C(=O)Cc1ccc(F)cc1)c1ccncc1 (stereo partly drawn),i
CC1(c2noc(C3CC3)n2)CCN(C(=O)CCc2cc(Cl)no2)CC1,-24%
O=C(NCC1CCCO1)c1ccc2oc(-c3ccc(C(F)(F)F)cc3)nc2c1 (stereo not drawn),-7%
CN(Cc1ccccc1)C(=O)[C@H]1O[C@H](CCN2CCOCC2)CC[C@@H]1O,-11%[44.1 µM]
COc1ccccc1N1CCN([C@H]2[C@@H]3OC[C@@H](O3)[C@@H](NCc3ccc(F)cc3)[C@@H]2O)CC1,7.9µM*
CNC(=O)[C@@H]1CN(C(=O)c2cc3cc(OC)ccc3[nH]2)C[C@H]1c1nc(C)no1,-23%
O=C(N1CCN(Cc2ccccc2)CC(O)C1)C1(N2CCCC2)CCCC1 (stereo not drawn),4.5µM*
COc1ccc(F)cc1-c1ccc(CN)cc1,-16%[44.1 µM]
O=C1NC2CCCCC2=C1CC(=O)N1CCCCC1 (stereo not drawn),-29%
CCOC(=O)N1CCc2c(sc3c2c(=O)n(Cc2ccccc2)c(=O)n3Cc2ccc(C)cc2)C1,2.5µM*
Cc1ccc(Cn2c(=O)n(CC3CCC(C(=O)N4CCC(C)CC4)CC3)c(=O)c3sccc32)cc1 (stereo not drawn),-24%
CC(C)NC(=O)N1CCC2(CC1)CN(C(=O)c1ccc3[nH]ccc3c1)Cc1ccccc1O2,13µM*
Cc1ncc(CO)c2c1Oc1nc(-c3ccc(F)cc3)nc(SCc3ccc(F)cc3Cl)c1C2,64%[0.594 µM]
O=C(c1ccccc1F)N1CCC2(CC1)COc1ccccc1NC2=O,5%
O=C1N(Cc2cccc(F)c2F)CCCC1(O)CN1CCNCC1 (stereo not drawn),-2%
Cc1cn(CCNC(=O)c2cn(C3CCC(N)CC3)nn2)nn1 (stereo not drawn),-3%
Cc1ccc(C(=O)N2CC[C@@](C)(O)[C@@H](Cc3ccccc3)C2)cc1C,8.9µM*
SMILES,Pf Dd2 inh
c1ccc(CNC[C@H]2Cn3c(-c4ccccc4)cnc3CO2)cc1,11µM*
COc1ccc(CCC(=O)NCCC2CCN(C(=O)Nc3ccc(C)cc3)CC2)cc1,i
COc1ccc(-c2c3c(nc4sc(C(=O)Nc5ccc(F)cc5)c(N)c24)CC(C)(C)CC3=O)cc1,0.56µM*
Cc1ncc(CO)c(CN2CCC3(CC2)Cc2ccccc2CNC3=O)c1O,-14%
CCCCNC(=O)CN1C(=O)NC2(CCC(C)CC2)C1=O (stereo not drawn),-16%
O=C1N2CCCC2CN1C1CCN([S+](=O)([O-])c2cccc(C(F)(F)F)c2)CC1 (stereo not drawn),-24%
FC1(F)C[C@@H](c2nc(C3CC3)no2)N(Cc2ccco2)C1,5%
CC(CCc1ccccc1)NC(=O)c1ccc(CN2C(=O)NC3(CCOCC3)C2=O)cc1 (stereo not drawn),-6%
Cn1ccnc1C(=O)N1CCC(C(=O)N2CCCCCCNC(=O)CC2)CC1,6%
Cc1nc([C@H]2CCN(Cc3ccc(C(F)(F)F)cc3)C[C@H]2NC(=O)C2CC2)n[nH]1,-10%
COc1ccc(CNS(=O)(=O)c2cc3c(cc2Cl)NC(=O)CO3)cc1,38%[0.594 µM]
CC(C)c1noc(C2CCCN(C(=O)NCCc3ccccc3)CCC(=O)NCC2)n1 (stereo not drawn),39%
Cc1cc(C)nc(NC(=NCCc2c[nH]c3ccc(Cl)cc23)NC(=O)c2ccccc2C)n1,-4%
CCCCNC(=O)C1CCCN(C2CCN(Cc3ccncc3)CC2)C1 (stereo not drawn),-28%
CCC(C)NC(=O)C(NC(=O)c1ccc(F)cc1)C1CCN(C(=O)c2cccc(F)c2)CC1 (stereo not drawn),i
CC(C)S(=O)(=O)c1oc(-c2cccs2)nc1S(=O)(=O)c1ccc(F)cc1,10µM*
CCOc1cccc(CNC(=O)c2ccc(Cn3ccn4nc5c(c4c3=O)CCCC5)cc2)c1,i
